Experimental data from PubChem BioAssay AID1477 (National Center for Advancing Translational Sciences (NCATS), 2009).
Screen size: about 230,000 compounds; fewer than 10 were called active. About 3% were inconclusive and are not listed. Calls come from the whole dose curve; as a rule, active = well fitted curve in the direction sought with a large enough effect; inconclusive = small, poorly fitted or top-dose-only effect, or effect the other way, or another doubt; inactive = no such curve, though single readings can be large or run the other way. A selection follows. Bridge positions count the residues as written; N and C are the ends. Peptide text beside a SMILES is read from it.

What follows are molecules tested against Runt-related transcription factor 1 (Homo sapiens) + Core-binding factor subunit beta (Homo sapiens) (UniProt Q01196+Q13951) (assay: qHTS Assay for Compounds Blocking the Interaction Between CBF-beta and RUNX1 for the Treatment of Acute Myeloid Leukemia). Details: AlphaScreen CBFb-His/RUNX1-biotin binding, biochemical; series mostly up to 59.8 µM; activity, negative = inhibition: at the top concentration.
Excerpt: NIH Chemical Genomics Center [NCGC]
NIH Molecular Libraries Probe Production centers Network [MLPCN]
Assay Submitter (PI): Paul Liu
Core Binding Factor (CBF) abnormalities are associated with 20-25% of all acute myeloid leukemias (AML), of which 5-10% are further sub classified as acute myelomonocytic leukemia with eosinophilia, also known as M4Eo in the FAB classification scheme. This subtype of leukemia is usually associated with chromosome 16 inversion (p13:q22). Chromosome 16 inversion results in formation of the fusion oncogene CBFB-MYH11, which encodes the fusion protein CBF-beta-SMMHC.
It has been hypothesized that the interference of CBF-beta and RUNX1 binding could have therapeutic implications for patients with CBF mediated leukemias. We developed a CBF-beta and RUNX1 binding assay in AlphaScreenTM format and optimized it for high throughput screening to search for inhibitors. The goal of this project is to screen MLPCN's compound collection (MLSMR) for identifying the inhibitors of the interaction between CBF-beta and RUNX1 proteins as research probes. If these probes work well in the animal models, the ultimate goal of this project is to development a new drug treatment for this disease.
This assay can not be used to assess how apparent inhibitors interfere with protein binding, and whether inhibitors specifically bind to either protein. Disruption of this protein-protein interaction, through any mechanism, is the intended target activity.
NCGC Assay Protocol Summary:
Step, Parameter, Description
(1) Reagent, 3 uL CBFb-His/RUNX1-biotin mix incubated together for 20 minutes at room temperature (30 nM each)
(2) Compound or control, 23 nL compound stock solution
(3) Incubation, 15 minutes at Room temperature
(4) Reagent, 1 uL 50 ng each of beads (Nickel beads and streptavidin beads)
(5) Incubation, 90 minutes at Room temperature
(6) Detection, Excitation=365 nm Emission=440 nm, Envision reader in AlphaScreenTM mode
Keywords: MLSMR, MLPCN, NIH Roadmap, qHTS, NCGC, Core binding factor, CBF, CBF-beta, Acute myeloid leukemia
Note: % of control where 0% means no effect.

Chain of Runt-related transcription factor 1 (Homo sapiens) + Core-binding factor subunit beta (Homo sapiens) (Q01196 whole entry, looked up): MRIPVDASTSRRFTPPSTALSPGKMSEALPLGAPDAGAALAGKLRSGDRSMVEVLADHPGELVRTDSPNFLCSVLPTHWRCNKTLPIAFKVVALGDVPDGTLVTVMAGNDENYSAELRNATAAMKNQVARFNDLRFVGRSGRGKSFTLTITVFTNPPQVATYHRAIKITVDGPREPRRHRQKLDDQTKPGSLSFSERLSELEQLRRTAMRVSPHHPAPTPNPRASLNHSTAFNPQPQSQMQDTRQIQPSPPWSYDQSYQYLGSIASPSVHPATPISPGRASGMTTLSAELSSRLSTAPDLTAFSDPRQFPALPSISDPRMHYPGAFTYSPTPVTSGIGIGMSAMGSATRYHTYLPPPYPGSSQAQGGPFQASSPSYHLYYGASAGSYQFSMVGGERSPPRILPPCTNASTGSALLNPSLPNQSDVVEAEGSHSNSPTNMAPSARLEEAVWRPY
Chain of Runt-related transcription factor 1 (Homo sapiens) + Core-binding factor subunit beta (Homo sapiens) (Q13951 whole entry, looked up): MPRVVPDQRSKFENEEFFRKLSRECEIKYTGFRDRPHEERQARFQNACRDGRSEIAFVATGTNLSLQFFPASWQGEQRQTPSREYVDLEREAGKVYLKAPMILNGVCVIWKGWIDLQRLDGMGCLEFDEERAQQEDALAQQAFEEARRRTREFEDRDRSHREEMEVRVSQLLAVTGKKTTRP

activity, negative = inhibition, inactive:
CC[C@H](C)[C@H](NC(=O)[C@H](CCCNC(=N)N)NC(=O)[C@H](CCCNC(=N)N)NC(=O)[C@H](CC(C)C)NC(=O)[C@H](Cc1ccccc1)NC(=O)CNC(=O)CNC(=O)[C@@H](N)Cc1ccc(O)cc1)C(=O)N[C@@H](CCCNC(=N)N)C(=O)N1CCC[C@H]1C(=O)N[C@@H](CCCCN)C(=O)N[C@@H](CC(C)C)C(=O)N[C@@H](CCCCN)C(=O)N[C@@H](Cc1c[nH]c2ccccc12)C(=O)N[C@@H](CC(=O)O)C(=O)N[C@@H](CC(N)=O)C(=O)N[C@@H](CCC(N)=O)C(=O)O 4.96%, COC(=O)c1ccccc1N=Nc1c(C)[nH][nH]c1=O -0.539%, O=C(NCc1ccccc1)C1=C[C@@H](C2CCCCC2)C[C@@H](OCc2ccc(CO)cc2)O1 0.0499%, COc1ccc(N(CC(=O)NC2CCCCC2)C(=O)CNC(=O)c2ccco2)c(OC)c1 7.33%, CSc1ccccc1N1CCN(CCCCCC(=O)NC2CCCc3ccccc32)CC1 (centres undefined) -9.84%, CC1=C2[C@@H](O)[C@H]([C@@H](C)C(=O)NCCC(C)C)CC[C@@]2(C)C=CC1=O 13.2%, Cc1cccn2c(CN(C)C3CCCc4ccccc43)c(C(=O)N3CCOCC3)nc12 (centres undefined) -1.32%, COc1ccc(-c2ccc(C3C4C=CCCC4(C)C(=O)N3Cc3ccccc3)c(F)c2)cc1OC (centres undefined) -5.3%, CCCOC(=O)c1c(NC(=O)c2cnn3c2NC(c2ccccc2)CC3C(F)(F)F)sc2c1CCCC2 (centres undefined) -2.79%, COc1ccc(OC)c(C2C3=C(N=c4s/c(=C\c5cccc(O)c5)c(=O)n42)c2ccccc2CC3)c1 (centres undefined) -16.4%, Cc1cc(-c2nnc(CCC(=O)NC(c3ccccc3)c3ccccc3)o2)no1 10.9%, CCCN1CCC(=O)N(C(CSc2ccc(OC)cc2)Cc2ccccc2)CC1 (centres undefined) 8.03%, Cc1noc(C)c1-c1ccc2ncnc(NC(C)c3ccco3)c2c1 (centres undefined) -22.2%, O=C(CNC1CCCCC1)NCC1(c2ccccc2)CCCC1 6.6%, Nc1nc(NC(=O)/C=C/c2ccc(F)cc2)nn1-c1ccccc1 -1.51%, CC(Nc1nc(N2CCOCC2)nc2ccccc12)c1ccccc1 (centres undefined) 19.1%, COc1ccc(C2=Nn3c(nnc3-c3ccccc3O)SC2)cc1 -4%, O=C(O)C1CC=CC2CCN(C3CCCCC3)C(=O)C21 (centres undefined) 18.6%, Cc1ccc(CN(Cc2cccnc2)C(=S)Nc2cc(Cl)ccc2C)cc1 10.9%, O=C(NCc1ccccn1)[C@]1(C(F)(F)F)C[C@H](CCc2ccccc2)CCCO1 -3.84%, Cc1ccc(SCC(CC(C)C)N2CCN(CCc3ccccc3)CCC2=O)cc1 (centres undefined) 13.6%, O=C(CC1NCCc2ccccc21)Nc1cccc(Cl)c1 (centres undefined) -6.51%, CCOC(=O)c1ccccc1N1C(=O)C2Sc3[nH]c(=O)sc3C(/C=C/c3ccccc3)C2C1=O (centres undefined) -3.6%, CCOC(=O)c1cc2c(=O)[nH]c(C(Cl)(Cl)Cl)nc2o1 7%, C[C@@H](O)[C@@H]1NC(=O)[C@H](CCCCN)NC(=O)[C@H](Cc2c[nH]c3ccccc23)NC(=O)[C@H](Cc2ccccc2)NC(=O)[C@H](Cc2ccccc2)NC(=O)[C@H](CC(N)=O)NC(=O)[C@H](CCCCN)NC(=O)[C@@H](NC(=O)[C@@H]2CCCN2)CSSC[C@@H](C(=O)N[C@@H](CCCCN)C(=O)O)NC(=O)[C@H](CO)NC(=O)[C@H](CO)NC(=O)[C@H](Cc2ccccc2)NC1=O (H-PCKNFFWKTFSSCK-OH; disulfide 2-13) 10.5%, O=C1C2C(c3ccccc3)CC=CC2C(c2ccoc2)N1Cc1ccccc1 (centres undefined) 14.2%, COCCCn1c(SCc2cccc(OC)c2)nc2cc(OC)c(OC)cc2c1=N -7.59%, C=C1/C(=C\C=C2\CCCC3(C)C2CCC3C(C)/C=C/C(O)C2CC2)CC(O)CC1O (centres undefined) 13.2%, CCOC(=O)C(C)Oc1cccc2c(=O)n(CC(=O)NCCc3ccc(OC)c(OC)c3)ccc12 (centres undefined) 2.24% [at 2.36 µM], COc1ccc(C(=O)C2CCCN(Cc3cccn3-c3ccccn3)C2)c(C)c1 (centres undefined) -4.12%, ONC(=Nc1ccc(Cl)cc1)c1ccccc1Cl 16.1%, COc1cc(CN2CCN(Cc3ccc(C)cc3)CC2)c([N+](=O)[O-])cc1OC -8.19%, C=C/C1=C/Cc2ccccc2[C@H](C[N+](=O)[O-])C(C(=O)OC)(C(=O)OC)C1 -6.91%, COC(=O)c1c(NC(=O)CN2C(=O)NC(CCc3ccccc3)C2=O)sc2c1CCCCC2 (centres undefined) -2.03%, CC(C)(C)NCCCOc1ccc(Cl)cc1C(C)(C)C -23.8%, CCCNC(=O)OC[C@H]1O[C@H](CCO/N=C/[C@@H](NS(=O)(=O)c2ccc(C)cc2)[C@H](C)/C=C/CC(=O)OC)C=C[C@@H]1Oc1ccc(OC)cc1 -0.295% [at 2.36 µM], C/C=C/c1ccc(OCCCCN2CCC(C)CC2)c(OC)c1 5.81%, Cc1cccc(N2CCC(NCc3c(C(=O)N4CCCCC4)nc4c(C)cccn34)CC2)c1 5.52%, CC1(C)CC(CNCCC(c2ccc(F)cc2)c2ccco2)CCO1 (centres undefined) 18%, Fc1ccc(Cl)cc1-c1nc(Nc2ccncc2)c2nccnc2n1 14.3%, CCOc1ccc2sc(NS(=O)(=O)c3ccc(N)cc3)nc2c1 5.42%, CCc1ccc(CN(C)C(=O)CCc2nnc(-c3ccc(-c4ccccc4)cc3)o2)nc1 0.367%, CCOC(=O)C1(CCOc2ccccc2)CCN(C(=O)c2cncs2)CC1 15.7%, COc1ccc(C(CC(=O)N2CCN(c3ccccc3)CC2)c2c(O)cc(OC)cc2OC)cc1 (centres undefined)
